# Measurements: ChEMBL document CHEMBL1157539, “Thousands of chemical starting points for antimalarial lead identification” (Nature, 2010)
# Assays:
# Format in all cases: functional
# [1] = tested on: Plasmodium falciparum; assay: GSK_TCMDC: Inhibition of Plasmodium falciparum 3D7 in whole red blood cells, using parasite LDH activity as an index of growth. Test compounds present at 2uM
# [2] = tested on: Plasmodium falciparum; assay: GSK_TCMDC: Inhibition of Plasmodium falciparum Dd2 in whole red blood cells, using parasite LDH activity as an index of growth. Test compounds present at 2uM
# [3] = tested on: HepG2; assay: GSK_TCMDC: Percent inhibition of human HepG2 cell line. Test compounds present at 10uM.
Compound,Inhibition [1] [%],Inhibition [2] [%],Inhibition [3] [%]
CCc1ccc(NC(=O)c2cccc(CN3CCCN(Cc4cccc(O)c4)CC3)c2)cc1.O=C(O)C(F)(F)F,99,50,53
COc1cc2cc(C(=O)Nc3ccccc3)c(N)nc2cc1OC,90,0,0
CN(C)CCN1CCN(CCCN2c3ccccc3Sc3ccc(C(F)(F)F)cc32)CC1.Cl,99,61,98
CCOC(=O)/C(=N\OC(C)(C)C(=O)NCc1ccc(O)c(O)c1)c1csc(NC(c2ccccc2)(c2ccccc2)c2ccccc2)n1,100,99,13
CCCCNS(=O)(=O)c1ccc(NC(=O)c2cc([N+](=O)[O-])ccc2Cl)cc1,92,47,12
CCCC(C)Nc1nc(C)cc(N[C@@H](CC(C)C)C(=O)NCCOc2ccccc2)n1.O=C(O)C(F)(F)F (some centres undefined),93,28,15
COc1nc2c(CCN3CCC(NCc4ccc5c(n4)NC(=O)CO5)CC3)c(Cl)cnc2cc1F.Cl,99,40,17
Br.CCCc1cccc(C)c1OCCCON1C(=N)N=C(N)NC1(C)C,95,96,57
CCNc1cc(C(=O)N[C@@H](Cc2ccccc2)[C@H](O)CNC(CC)c2cccc(Cl)c2)cc(N2CCCCS2(=O)=O)c1.Cl (some centres undefined),100,98,12
CCCCCN1CCC(NS(=O)(=O)c2cccc(C(=O)Nc3ccc(C(F)(F)F)cc3)c2)C1.O=C(O)C(F)(F)F (centres undefined),95,5,45
Cc1ccc(C)c(NC(=O)NC2CCN(c3ccnc(Nc4ccc(F)cc4)n3)C2)c1 (centres undefined),100,74,0
Cl.OC(CN1CCN(c2cccc(Cl)c2)CC1)C(c1ccccc1)c1ccccc1 (centres undefined),85,4,0
Cc1cc(F)ccc1[C@H]1C[C@H](N2CCOCC2)CCN1C(=O)N(C)[C@@H](C)c1cc(C(F)(F)F)cc(C(F)(F)F)c1.Cl,100,99,4
Cl.c1ccc2c(NCCCCCCCCNc3ccnc4ccccc34)ccnc2c1,100,35,57
Clc1cc(Cl)c2c(c1)C(NCCCNc1nc3ccccc3[nH]1)CCO2 (centres undefined),100,31,28
Cc1cc(NC(=O)NCCN2CCC(NC(=O)c3ccc(Cl)cc3)CC2)c2ccccc2n1,90,54,0
COc1cc(NC(=O)/C=C/c2cc(F)cc(F)c2F)cc(OCCN2CCN(CCN3CCOCC3)CC2)c1.O=C(O)C(=O)O,100,94,21
COc1ccc(C23Oc4cc(OC)cc(OC)c4C2(O)C2(CC3c3ccccc3)SCCCS2)cc1 (centres undefined),96,97,39
Cn1cnc(CCNC(=O)c2ccc(-c3cccc(-c4nc5cc(C(F)(F)F)ccc5[nH]4)c3)cc2)c1,100,93,25
CC(C)(C)c1ccc(N2C(N)=NC(N)=NC2(C)C)cc1Cl.Cl,94,3,51
O=C1C(c2ccccc2)=C(Nc2ccc([N+](=O)[O-])cc2)c2ccccc21,95,73,0
Cc1c(Cl)ccc2c(C(=O)Nc3ccncc3)cc(-c3cccnc3)nc12,99,83,16
Cc1ccc(CNc2cc(C(F)(F)F)nc(-c3ccc(S(C)(=O)=O)cc3)n2)cc1,89,72,2
CC(=O)c1ccc(-c2cccc3c(CC(=O)Nc4ccc5nccc(N6CCN(C)CC6)c5c4)cccc23)cc1,100,96,3
CC(=O)Nc1ccc(C(=O)Nc2cccc(-c3ccc(-c4nc5cccc(C)c5[nH]4)cc3)c2)cn1,100,94,25
CCOC(=O)c1[nH]c2ccc(F)cc2c1NC(=O)CN1CCN(c2cccc(C(F)(F)F)c2)CC1,96,90,12
COc1ccc(C=NN=c2cc(C)[nH]c3ccc(C)cc23)c2ccccc12.Cl,94,55,28
COc1ccccc1C1CCN(C2CCC(NC(=O)/C=C/c3cccc(Cl)c3F)CC2)CC1 (centres undefined),96,19,50
